Targets with the largest changes are over-represented here; the source holds about 21,000 in all.
Compound: Cc1cc(ccc1-c1ccccc1)C(=O)N1CCCN(CC1)C(=O)CCl [compound 10]
Assay: probe-labelled cysteine peptide fold change vs DMSO (competition) (log2 fold change); higher = less target engagement (more negative = stronger competition)
Conditions: THP-1, incubation time: 4 h
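Note: competitive profiling in live THP-1 cells: cysteine peptides tagged with an iodoacetamide desthiobiotin (IA-DTB) probe, intensity after compound treatment relative to DMSO-treated cells.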

Target	probe-labelled cysteine peptide fold change (10 µM)	probe-labelled cysteine peptide fold change (50 µM)
DHX57_Q6P158_644_LLYCTTGVLLR<|>DHX29_Q7Z478_678_LLYCTTGVLLR (UniProt Q7Z478+Q6P158)	-0.0914	0.172
CPNE8_Q86YQ8_196_SNEDGSFTICHK (UniProt Q86YQ8)	0.205	0.413
DDX39A_O00148_62_AIVDCGFEHPSEVQHECIPQAILGMDVLCQAK (UniProt O00148)	0.144	0.0705
CRIP1_P50238_52+56_PYCNHPCYAAMFGPK (UniProt P50238)	0.0432	-0.424
CPPED1_Q9BRF8_88_FFVLCGDLIHAMPGKPWR (UniProt Q9BRF8)	-0.0653	-0.191
CRABP1_P29762_130_ELANDELILTFGADDVVCTR (UniProt P29762)	0.082	0.307
DDX54_Q8TDD1_389_CSTLIVTDLAAR (UniProt Q8TDD1)	0.1	0.184
DNM1L_O00429_446_IIQHCSNYSTQELLR (UniProt O00429)	-0.165	-0.0631
DCTD_P32321_60_IVGIGYNGMPNGCSDDVLPWR (UniProt P32321)	0.155	-0.179
COLGALT1_Q8NBJ5_369_ALQAQEIECR (UniProt Q8NBJ5)	0.0256	0.125
CXXC1_Q9P0U4_564_VPADEVCGCPLVR (UniProt Q9P0U4)	0.111	-0.109
DESI1_Q6ICB0_108_GEAYNLFEHNCNTFSNEVAQFLTGR (UniProt Q6ICB0)	-0.076	-1.61
DCAF12L1_Q5VU92_150_LAQDQQGCGIHAIELNPSK (UniProt Q5VU92)	-0.214	-0.239
CNNM4_Q6P4Q7_220_IVQNCGTEK<|>CNNM2_Q9H8M5_293_IVQNCGTEK (UniProt Q9H8M5+Q6P4Q7)	-0.2	-0.279
CTPS1_P17812_30_SCGLHVTSIK (UniProt P17812)	0.14	0.147
CTNNB1_P35222_520_NLALCPANHAPLR (UniProt P35222)	-0.273	1.23
CTU1_Q7Z7A3_144_SCCTFCGVLR (UniProt Q7Z7A3)	-0.353	-1.17
CNBP_P62633_150_CGETGHVAINCSK (UniProt P62633)	-0.103	0.0483
DIP2A_Q14689_6_GCPLEAAPLPAEVR (UniProt Q14689)	-0.41	-2.19
COPA_P53621_1148_KILSACEK (UniProt P53621)	-0.212	-1.12
DCLRE1C_Q96SD1_34_AYFLSHCHK (UniProt Q96SD1)	-0.0775	-0.167

Target	probe-labelled cysteine peptide fold change (10 µM)	probe-labelled cysteine peptide fold change (50 µM)
COA7_Q96BR5_187_ACDLGHIWACANASR (UniProt Q96BR5)	0.0578	0.0556
COMT_P21964_241_GSSCFECTHYQSFLEYR (UniProt P21964)	0.0648	-0.0597
COPE_O14579_225_CSPTLLLLNGQAACHMAQGR (UniProt O14579)	0.0563	0.158
CSRP1_P21291_167_GLESTTLADKDGEIYCK (UniProt P21291)	-0.0814	-1.06
DENND4A_Q7Z401_35_PLEEEIHFNDACHK (UniProt Q7Z401)	-0.0984	-0.131
DDX55_Q8NHQ9_161_AEGLDLASCVR (UniProt Q8NHQ9)	0.187	0.31
CMTM3_Q96MX0_38_AFLCSLK (UniProt Q96MX0)	-0.91	-3.05
DDX20_Q9UHI6_98_CGLDLIVQAK (UniProt Q9UHI6)	-0.0986	-0.579
CSDE1_O75534_657_FQLCVLGQNAQTMAYNITPLR (UniProt O75534)	0.223	0.2
DHX30_Q7L2E3_346_RPCTIQVPEPILR (UniProt Q7L2E3)	-0.647	-1.7
CTR9_Q6PD62_196_TNPGCPAEVR (UniProt Q6PD62)	-0.0165	-0.0939
COPG1_Q9Y678_440_ETGLSHLCEFIEDCEFTVLATR (UniProt Q9Y678)	0.0873	0.125
CYB5R4_Q7L1T6_278_CQLISK (UniProt Q7L1T6)	-0.0627	-0.00326
DNAJA3_Q96EY1_236_EFTVNIMDTCER (UniProt Q96EY1)	-0.1	-0.195
DDX27_Q96GQ7_259_DICACAATGTGK (UniProt Q96GQ7)	0.0194	-0.0602
CTDP1_Q9Y5B0_277_ILSRDECIDPFSK (UniProt Q9Y5B0)	-0.0626	-0.31
DDX5_P17844_170_TLSYLLPAIVHINHQPFLERGDGPICLVLAPTR (UniProt P17844)	0.236	0.565
CUL9_Q8IWT3_76_AEHILMWLSAPEVYANCPGLLGER (UniProt Q8IWT3)	0.0237	-0.0123
CTNNA1_P35221_461_MSASQLEALCPQVINAALALAAK (UniProt P35221)	0.108	0.332
CRIP2_P52943_150_DWHRPCLR (UniProt P52943)	0.923	1.04
CTSG_P08311_142_AQEGLRPGTLCTVAGWGR (UniProt P08311)	-0.0347	-0.0423

Target	probe-labelled cysteine peptide fold change (10 µM)	probe-labelled cysteine peptide fold change (50 µM)
CORO1B_Q9BR76_25_NDQCYEDIR (UniProt Q9BR76)	-0.0464	-0.0083
COX17_Q14061_23+24_KPLKPCCACPETK (UniProt Q14061)	-0.321	-2.25
CTSG_P08311_207_AAFKGDSGGPLLCNNVAHGIVSYGK (UniProt P08311)	-0.329	-0.817
CUL3_Q13618_462+464_LKTECGCQFTSK (UniProt Q13618)	-0.0794	-1.31
COG1_Q8WTW3_318_LCSWFK (UniProt Q8WTW3)	-1.03	-2.3
DHRS4L2_Q6PKH6_86_KQQNVDQAVATLQGEGLSVTGTVCHVGK (UniProt Q6PKH6)	0.254	-0.306
DDX24_Q9GZR7_599_SLVFANSISCIK (UniProt Q9GZR7)	0.147	0.498
CRYZL1_O95825_302_YLCILK (UniProt O95825)	-0.195	-0.442
CXXC1_Q9P0U4_38_KPDINCFMIGCDNCNEWFHGDCIR (UniProt Q9P0U4)	0.0402	-1.06
DDX17_Q92841_166+199_GGDVCPKPVFAFHHANFPQYVMDVLMDQHFTEPTPIQCQGFPLALSGR (UniProt Q92841)	-0.28	-1.05
CPSF3_Q9UKF6_626_RLEIMLQDIFGEDCVSVK (UniProt Q9UKF6)	-0.0218	0.198
CNPY2_Q9Y2B0_28_SQDLHCGACR (UniProt Q9Y2B0)	-0.272	-0.187
DBR1_Q9UK59_347_VPCNFSVTAACYDPSKPQTQMQLIHR (UniProt Q9UK59)	-0.109	-0.299
DDX3X_O00571_128_WCDKSDEDDWSK (UniProt O00571)	-0.303	-1.35
CROT_Q9UKG9_584_SCPETDAEK (UniProt Q9UKG9)	-0.0249	0.181
DDX10_Q13206_196_INNINILVCTPGR (UniProt Q13206)	0.0926	0.195
DDHD2_O94830_470_ESEFCSSSNTR (UniProt O94830)	-0.28	-0.538
DENND3_A2RUS2_499_LTDTAGCR (UniProt A2RUS2)	-0.198	-0.918
CORO7_P57737_790_TECDVREVELMR (UniProt P57737)	-0.178	-0.995
CRELD2_Q6UXH1_166_QGDGSCR (UniProt Q6UXH1)	-0.195	-0.265
DNAJC7_Q99615_175_ALEFAPACHR (UniProt Q99615)	-0.118	-0.577

Target	probe-labelled cysteine peptide fold change (10 µM)	probe-labelled cysteine peptide fold change (50 µM)
DKC1_O60832_74_TTHYTPLACGSNPLKR (UniProt O60832)	-0.0751	-0.244
DNAJC7_Q99615_58_AIDMCPK (UniProt Q99615)	0.162	0.0415
DENND3_A2RUS2_801_TECDLWHLMVK (UniProt A2RUS2)	-0.103	-0.116
DHX30_Q7L2E3_673_GEPGGILCFLPGWQEIK (UniProt Q7L2E3)	0.357	0.169
DNMT1_P26358_1339_ACQLSVVVDDKK (UniProt P26358)	-0.133	-1.16
DBR1_Q9UK59_36_RGPGPVDLLLCCGDFQAVR (UniProt Q9UK59)	0.0792	-0.183
CRYZ_Q08257_45_VHACGVNPVETYIR (UniProt Q08257)	0.0503	-0.01
DEF6_Q9H4E7_266_GIIPLDAHCCVEVLPDRDGKR (UniProt Q9H4E7)	0.106	-0.227
DCAF8_Q5TAQ9_256_FLPNSGDSTLAMCAR (UniProt Q5TAQ9)	-0.0556	-0.22
DDX52_Q9Y2R4_342_TGFRDQLASIFLACTSHK (UniProt Q9Y2R4)	0.00973	0.189
DHX9_Q08211_608+612_KDKDDDGGEDDDANCNLICGDEYGPETR (UniProt Q08211)	-0.761	-0.243
CTPS2_Q9NRF8_299_ICSIALVGK (UniProt Q9NRF8)	-0.0254	0.193
DENND4A_Q7Z401_952_GSADCLPK (UniProt Q7Z401)	-0.312	0.101
CTNND1_O60716_618_YQEAAPNVANNTGPHAASCFGAK (UniProt O60716)	-0.274	-0.78
CTSH_P09668_272_TGIYSSTSCHK (UniProt P09668)	0.176	-0.114
CNN2_Q99439_215_CASQVGMTAPGTR (UniProt Q99439)	-0.0958	-0.449
DIAPH3_Q9NSV4_663_IRPHEMTENCFWIK (UniProt Q9NSV4)	-0.0626	-0.468
CSE1L_P55060_61_VCASVTFK (UniProt P55060)	-0.071	0.0214
CRIP1_P50238_56_TLTSGGHAEHEGKPYCNHPCYAAMFGPK (UniProt P50238)	-0.447	-1.41
CROT_Q9UKG9_166_MLFSTCK (UniProt Q9UKG9)	-0.0518	-0.0687
CMTR1_Q8N1G2_794_DSTFDLPADSIAPFHICYYGR (UniProt Q8N1G2)	0.205	0.653
